The nature of test [1]: qHTS assay to identify small molecule antagonists of the estrogen receptor alpha (ER-alpha) signaling pathway using the BG1 cell line in the presence of 0.1 nM 17-beta-estradiol - cell viability counter screen (AID 1259241). Note: nearly all actives have a fitted effect of over 40% in size. The procedure, abridged: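 CellTiter-Fluor read (30 min, 37C) on ER-alpha/ERE-luc VM7Luc4E2 cells; 22 hr compound treatment; agonist 0.1 nM E2 final; same-well multiplex.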

Test [2] is described as follows: qHTS assay to identify small molecule antagonists of the androgen receptor (AR) signaling pathway using the MDA cell line in the presence of 0.5 nM R1881 - cell viability counter screen (AID 1259242). Note: nearly all actives have a fitted effect of over 45% in size. The gist of the method: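 Steps: plate MDA-kb2 cells, rest 5 hr at 37C without CO2; pin in compounds in DMSO; add R1881 to 0.5 nM final; incubate 16 hr; add CellTiter-Fluor, 30 min; read fluorescence.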
Background: qHTS replaces the single test concentration by a dilution series.

For test [3], the target named is Androgen receptor (Homo sapiens) (UniProt P10275). The test is described as follows: qHTS assay to identify small molecule antagonists of the androgen receptor (AR) signaling pathway using the MDA cell line in the presence of 0.5 nM R1881 (AID 1259243). Note: nearly all actives have a fitted effect of over 50% in size. The gist of the method: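 Stably transfected MDA-kb2 cells express luciferase from an MMTV promoter bearing both AR and GR response elements. Compounds plus 0.5 nM R1881 (final) were incubated 16 hr at 37C without CO2, then luminescence measured.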
Chain of Androgen receptor (Homo sapiens) (P10275 whole entry, looked up): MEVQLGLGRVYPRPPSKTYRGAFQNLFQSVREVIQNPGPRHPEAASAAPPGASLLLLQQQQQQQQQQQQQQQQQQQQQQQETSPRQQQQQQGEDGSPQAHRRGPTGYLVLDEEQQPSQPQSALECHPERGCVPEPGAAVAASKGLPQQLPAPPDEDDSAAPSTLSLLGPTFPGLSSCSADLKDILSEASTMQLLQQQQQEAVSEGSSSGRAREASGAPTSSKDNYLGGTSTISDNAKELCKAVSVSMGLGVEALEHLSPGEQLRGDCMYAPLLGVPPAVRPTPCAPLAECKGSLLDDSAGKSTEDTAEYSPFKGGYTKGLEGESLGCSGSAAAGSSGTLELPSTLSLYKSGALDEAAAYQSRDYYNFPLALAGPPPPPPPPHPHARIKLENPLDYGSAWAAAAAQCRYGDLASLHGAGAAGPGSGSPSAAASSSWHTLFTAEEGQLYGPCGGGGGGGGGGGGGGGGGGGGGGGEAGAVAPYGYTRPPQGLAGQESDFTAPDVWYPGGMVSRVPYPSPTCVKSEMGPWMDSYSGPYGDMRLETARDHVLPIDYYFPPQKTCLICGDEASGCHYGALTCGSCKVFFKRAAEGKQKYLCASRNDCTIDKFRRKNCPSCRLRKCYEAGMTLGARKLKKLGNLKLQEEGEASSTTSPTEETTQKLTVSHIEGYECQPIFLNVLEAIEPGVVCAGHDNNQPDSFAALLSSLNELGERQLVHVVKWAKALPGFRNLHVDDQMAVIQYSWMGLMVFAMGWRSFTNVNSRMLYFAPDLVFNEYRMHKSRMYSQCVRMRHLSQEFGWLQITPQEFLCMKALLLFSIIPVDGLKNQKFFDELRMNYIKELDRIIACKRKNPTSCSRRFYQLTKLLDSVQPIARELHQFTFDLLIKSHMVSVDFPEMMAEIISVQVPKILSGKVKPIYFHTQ

Test [4] in a line: qHTS assay to identify small molecule agonists of the sonic hedgehog signaling (Shh) pathway - cell viability counter screen (AID 1259366). Note: nearly all actives have a fitted effect of over 50% in size. The gist of the method:
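Fluorescence from CellTiter-Fluor reports live cells in this counter screen. NIH/3T3-derived Gli1-Luc reporter cells receive test compounds for 24hr at 37C; reagent goes in at 23hr.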

A short description of test [5]: qHTS assay to identify small molecule antagonists of the sonic hedgehog signaling (Shh) pathway - cell viability counter screen (AID 1259367). Note: nearly all actives have a fitted effect of over 55% in size. The procedure, abridged:
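Tox21 library chemicals were tested on a Gli1-Luc NIH/3T3 clone (2,000 cells/well) stimulated by conditioned medium; viability was quantified as fluorescence from CellTiter-Fluor reagent added at 23 hr.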

Test [6] is described as follows: qHTS assay to identify small molecule agonists of the sonic hedgehog signaling (Shh) pathway (AID 1259368; calls by dose curve;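 note: NIH/3T3-derived 3T3Gli1-Luc cells carrying a stable Gli1-driven firefly luciferase reporter; series mostly up to about 92 µM; nearly all actives have a fitted effect of over 15% in size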). The procedure, abridged:
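Cells of a mouse NIH/3T3 clone stably expressing luciferase under the Gli1 transcriptional response element are exposed to test chemicals for 24 hr at 37 C. Pathway activation is detected as a rise in luminescence.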

A short description of test [7]: qHTS assay to identify small molecule antagonists of the sonic hedgehog signaling (Shh) pathway (AID 1259369; calls by dose curve; note: nearly all actives have a fitted effect of over 45% in size). The gist of the method:
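Cells are plated and held 4hr at 37 C, compounds (DMSO) are pinned in, conditioned medium is added to stimulate the pathway, and after 24hr luciferase reagent is added for 30min before luminescence is read.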

Test [8] can be described thus: qHTS assay to identify small molecule agonists of the estrogen receptor beta (ER-beta) signaling pathway - cell viability counter screen (AID 1259380). Note: nearly all actives have a fitted effect of over 30% in size. Note: potency is the fitted concentration of half-maximal effect. The gist of the method:
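Cytotoxicity is measured in parallel with the reporter screen: after 16 hr compound exposure at 37C and a 2 hr LiveBLAzer step, CellTiter-Glo is added to the same ER-beta-UAS-bla HEK293T wells and luminescence read after 30 min.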

Test [9] concerns the target Androgen receptor (Homo sapiens) (UniProt P10275). The experiment in a line: qHTS assay to identify small molecule agonists of the androgen receptor (AR) signaling pathway in the presence of an antagonist (AID 1259381; calls by dose curve; note: nearly all actives have a fitted effect of over 15% in size). The procedure, abridged: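 Agonist-mode confirmation screen: human MDA-kb2 cells stably expressing luciferase under an MMTV promoter bearing AR and GR response elements, co-treated with 3.0uM nilutamide (final). Luminescence measured after 16hr compound incubation.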

Test [10] in a line: qHTS assay to identify small molecule antagonists of the estrogen receptor beta (ER-beta) signaling pathway - cell viability counter screen (AID 1259382). Note: series mostly up to about 92 µM; nearly all actives have a fitted effect of over 55% in size. The procedure, abridged: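 Cytotoxicity counter screen multiplexed with the beta-lactamase antagonist assay: GripTite HEK293T ER-beta-bla cells were treated 16 hr with test chemicals in the presence of 1nM 17-beta-estradiol, and viability was measured by CellTiter-Glo.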

Test [11] concerns the target Estrogen receptor (Homo sapiens) (UniProt P03372). The experiment in a line: qHTS assay to identify small molecule agonists of the estrogen receptor alpha (ER-alpha) signaling pathway in the presence of an antagonist (AID 1259383; calls by dose curve; note: top concentration of the series differs between compounds; nearly all actives have a fitted effect of over 15% in size). The gist of the method:
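Agonist-mode confirmation in the presence of the ER antagonist ICI-182,780 at 10.0nM final. Breast-derived VM7Luc4E2 reporter cells were exposed to compounds for 22hr, and ERE-driven luciferase was quantified by luminescence.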

The nature of test [12]: qHTS assay to identify small molecule agonists or antagonists of the thyroid stimulating hormone receptor (TSHR) signaling pathway - wild type cell line counter screen (AID 1259384; calls by dose curve). The procedure, abridged: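 Wild-type Hek293 cells, 800/well, 18 h at 37C, then compound with Ro20-1724 for 30 min RT. cAMP by HTRF (cAMP-d2/anti-cAMP cryptate), 1 h RT, fluorescence read. 15 concentrations, triplicates.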

Test [13] deals with Thyrotropin receptor (Homo sapiens) (UniProt P16473). The test is described as follows: qHTS assay to identify small molecule antagonists of the thyroid stimulating hormone receptor (TSHR) signaling pathway (AID 1259385; calls by dose curve; note: nearly all actives have a fitted effect of over 20% in size). The gist of the method:
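TSHR-HEK293 cells (800/well) plated 18 h, then compounds with Ro20-1724 and TSH at 1.5 ng/mL final, 30 min at room temperature. cAMP quantified by HTRF (cAMP-d2/anti-cAMP-cryptate, 1 h); 15 concentrations in triplicate.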

The target of test [14] is Estrogen receptor (Homo sapiens) (UniProt P03372). The test is described as follows: qHTS assay to identify small molecule antagonists of the estrogen receptor alpha (ER-alpha) signaling pathway using the BG1 cell line in the presence of 0.1 nM 17-beta-estradiol (AID 1259244). Note: nearly all actives have a fitted effect of over 50% in size. The procedure, abridged: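 Antagonist mode: compounds in DMSO are pinned onto VM7Luc4E2 reporter cells, 0.1 nM final 17beta-estradiol is added, and after 22 h at 37C luciferase luminescence is measured with ONE-Glo.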
Chain of Estrogen receptor (Homo sapiens) (P03372 whole entry, looked up): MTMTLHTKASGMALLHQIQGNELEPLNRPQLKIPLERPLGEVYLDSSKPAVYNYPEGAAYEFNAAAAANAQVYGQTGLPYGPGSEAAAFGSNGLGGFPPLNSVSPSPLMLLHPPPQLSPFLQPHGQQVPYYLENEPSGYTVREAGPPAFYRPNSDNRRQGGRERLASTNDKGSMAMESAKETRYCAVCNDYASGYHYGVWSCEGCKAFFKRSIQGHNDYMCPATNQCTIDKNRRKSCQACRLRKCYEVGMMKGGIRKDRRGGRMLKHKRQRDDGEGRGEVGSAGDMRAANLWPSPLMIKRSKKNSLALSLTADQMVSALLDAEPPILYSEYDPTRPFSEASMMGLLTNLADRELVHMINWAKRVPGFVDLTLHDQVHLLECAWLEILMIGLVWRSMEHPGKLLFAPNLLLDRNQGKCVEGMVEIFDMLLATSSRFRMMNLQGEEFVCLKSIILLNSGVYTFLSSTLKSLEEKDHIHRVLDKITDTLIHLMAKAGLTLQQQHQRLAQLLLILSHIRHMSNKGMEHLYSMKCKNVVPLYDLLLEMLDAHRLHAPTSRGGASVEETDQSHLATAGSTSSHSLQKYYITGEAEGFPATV

A short description of test [15]: qHTS assay to identify small molecule HDAC inhibitors (AID 1259364).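 Note: wild-type HCT-116 cells with endogenous class I/II HDAC activity; top concentration of the series differs between compounds; nearly all actives have a fitted effect of over 45% in size.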 The gist of the method:
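Cells (HCT-116, wild type) are seeded at 1,500 per well, incubated overnight, treated with compound in DMSO for 2 hr, then developed with HDAC-Glo I/II reagent for 30 min at room temperature.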

The nature of test [16]: qHTS assay to identify small molecule HDAC inhibitors - cell viability counter screen (AID 1259365). Note: series mostly up to about 92 µM; nearly all actives have a fitted effect of over 50% in size. The procedure, abridged:
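To flag cytotoxic hits, 1,500 wild-type HCT-116 cells per well, plated the day before, receive test compounds for 2hr at 37 C before CellTiter-Glo reagent and a luminescence read.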

Test [17] addresses Estrogen receptor beta (Homo sapiens) (UniProt Q92731). The experiment in a line: qHTS assay to identify small molecule agonists of the estrogen receptor beta (ER-beta) signaling pathway (AID 1259377; active = well fitted activation curve with a large enough effect in the signal ratio in the repeat runs, not every such curve was filed as active; the % refers to the signal ratio). The procedure, abridged:
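Screening used GripTite ER-beta-UAS-bla cells held in 2% charcoal-stripped FBS medium. After overnight (16 hr) compound incubation at 37C, beta-lactamase activity was detected with a FRET substrate by fluorescence.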

For test [18] the target is unchanged. The test is described as follows: qHTS assay to identify small molecule antagonists of the estrogen receptor beta (ER-beta) signaling pathway (AID 1259378; active = well fitted inhibition curve with a large enough effect in the signal ratio in the repeat runs, not every such curve was filed as active; the % refers to the signal ratio). The procedure, abridged:
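ER-beta-UAS-bla HEK293T cells in 2% charcoal-stripped FBS medium treated with compound plus 1nM final 17-beta-estradiol for 16 hr at 37C. Beta-lactamase reporter read by FRET substrate fluorescence after 2 hours at room temperature.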

The nature of test [19]: qHTS assay to identify small molecule agonists of the androgen receptor (AR) signaling pathway in the presence of an antagonist - cell viability counter screen (AID 1259379).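 Note: MDA-kb2 human breast cancer cells carrying an MMTV luciferase reporter; series mostly up to about 92 µM; nearly all actives have a fitted effect of over 25% in size.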 The gist of the method:
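Cytotoxicity is assessed by CellTiter-Fluor in MDA-kb2 cells carrying an MMTV-driven luciferase reporter. Cells receive 3.0uM nilutamide plus compounds at 15 concentrations and incubate 16 hr at 37C without CO2 before fluorescence reading.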

A short description of test [20]: qHTS assay to identify small molecule phospholipidosis (PLD) inducers (AID 1259344; active = well fitted curve in the direction sought with a large enough effect; an effect the other way counts as inactive or inconclusive). The procedure, abridged:
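Image-based: LipidTOX Red pit count/intensity per well and per cell; HepG2, 24 h compound at 37 C, PFA fixation, Hoechst counterstain.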

For 9 compounds, Potency and outcome results are on record in PubChem BioAssay (Tox21).

Unmarked numbers belong to inactive results. Records with an inconclusive call do not appear. Activity calls are given as the source filed them. Unless noted, calls come from the whole dose curve; as a rule, active = well fitted curve in the direction sought with a large enough effect in the repeat runs; inconclusive = weak or mixed curves; inactive = no such curve, though single readings can be large; an effect the other way counts as inactive or inconclusive.

Chain of Thyrotropin receptor (Homo sapiens) (P16473 whole entry, looked up): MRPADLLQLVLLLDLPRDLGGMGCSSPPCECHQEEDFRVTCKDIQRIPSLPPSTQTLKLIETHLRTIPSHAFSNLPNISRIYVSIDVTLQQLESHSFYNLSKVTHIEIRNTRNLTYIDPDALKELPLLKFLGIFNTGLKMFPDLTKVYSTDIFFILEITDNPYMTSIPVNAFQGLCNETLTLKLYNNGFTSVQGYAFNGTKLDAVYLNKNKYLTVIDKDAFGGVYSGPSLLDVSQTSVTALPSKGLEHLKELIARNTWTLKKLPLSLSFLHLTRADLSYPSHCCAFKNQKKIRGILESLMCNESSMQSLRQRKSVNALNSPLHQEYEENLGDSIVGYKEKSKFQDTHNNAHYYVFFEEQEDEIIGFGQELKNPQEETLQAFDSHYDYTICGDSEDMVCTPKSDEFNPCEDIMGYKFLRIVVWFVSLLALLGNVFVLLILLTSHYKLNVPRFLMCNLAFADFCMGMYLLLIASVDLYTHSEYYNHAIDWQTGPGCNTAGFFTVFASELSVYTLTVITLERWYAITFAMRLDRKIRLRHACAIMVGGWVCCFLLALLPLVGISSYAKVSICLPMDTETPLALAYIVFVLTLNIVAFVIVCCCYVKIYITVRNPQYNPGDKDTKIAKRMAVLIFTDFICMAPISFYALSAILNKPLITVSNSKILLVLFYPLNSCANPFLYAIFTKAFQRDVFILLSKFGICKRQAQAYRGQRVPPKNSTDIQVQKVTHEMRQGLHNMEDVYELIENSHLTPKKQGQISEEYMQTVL
Chain of Estrogen receptor beta (Homo sapiens) (Q92731 whole entry, looked up): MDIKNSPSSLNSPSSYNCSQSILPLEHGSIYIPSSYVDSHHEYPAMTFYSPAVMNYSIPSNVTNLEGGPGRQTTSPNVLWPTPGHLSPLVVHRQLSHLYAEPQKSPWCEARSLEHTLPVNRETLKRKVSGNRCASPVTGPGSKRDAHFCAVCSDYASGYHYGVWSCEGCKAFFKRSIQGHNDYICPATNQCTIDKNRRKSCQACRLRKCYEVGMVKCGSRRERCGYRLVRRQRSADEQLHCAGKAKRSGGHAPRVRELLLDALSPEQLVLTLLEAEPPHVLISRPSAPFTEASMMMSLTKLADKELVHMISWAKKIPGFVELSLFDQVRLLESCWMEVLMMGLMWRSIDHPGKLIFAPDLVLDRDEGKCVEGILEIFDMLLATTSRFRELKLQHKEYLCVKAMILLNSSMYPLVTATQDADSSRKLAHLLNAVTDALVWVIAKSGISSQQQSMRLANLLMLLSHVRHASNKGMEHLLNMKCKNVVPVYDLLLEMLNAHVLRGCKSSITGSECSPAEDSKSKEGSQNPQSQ

`C[C@H](N)C(=O)N[C@@H](C)C(=O)NC1[C@H]2CN(c3nc4c(cc3F)c(=O)c(C(=O)O)cn4-c3ccc(F)cc3F)C[C@@H]12` (stereo partly specified): the Potency result in [1], in [2], in test [3], in test [4], in test [5] and in test [6] was “inactive” each time. Moreover, the Potency result in test [7], in [8], in test [9], in test [10], in test [11] and in test [13] was “inactive” throughout. Moreover, the result in test [12] was inactive.
Consider `CC(O)CN` (stereo unspecified), for which the Potency result in test [1], in test [2], in test [14], in [15], in [4] and in [5] was “inactive” in each case. Moreover, the Potency result in test [6], in test [7], in test [17], in test [18], in test [19] and in test [8] was “inactive” throughout. The Potency entry in [10], in test [11] and in test [13] was “inactive” throughout. The outcome in [16] and in test [12] was inactive.
With `CCCCOC(=O)C(C)Oc1ccc(Oc2ccc(C(F)(F)F)cn2)cc1` (stereo unspecified), the Potency entry in test [1], in test [2], in [14], in test [15], in test [4] and in test [5] was “inactive” each time. In addition, the Potency result in [6], in [7], in [17], in test [18], in test [19] and in [8] was “inactive” each time. Also, the Potency result in [10], in [11] and in [13] was “inactive” in each case. Besides, the result in [16] and in test [12] was inactive.
Consider `O=C1CCCN1CCO`, for which the Potency result in test [1], in [2], in test [14], in [15], in [4] and in [5] was “inactive” throughout. Besides, the Potency result in test [6], in test [7], in [18], in [19], in [11] and in test [13] was “inactive” each time. The outcome in test [16] and in [12] was inactive. Also, in [8], the Potency was 43.3 µM (active).
On to `Cc1ccc(Cl)c(OCC(O)CNC(C)(C)C)c1` (stereo unspecified), for which the Potency result in test [1], in [2], in [14], in test [15], in test [4] and in test [5] was “inactive” throughout. The Potency entry in test [6], in test [7], in test [17], in test [18], in [19] and in test [10] was “inactive” throughout. In addition, the Potency entry in test [11] is “inactive”. The compound was classed as inactive in [16].
With `O=C(O)CCc1nc2ccccc2[nH]1`, the Potency result in test [1], in [2], in test [14], in test [20], in test [15] and in [4] was “inactive” in each case. Also, the Potency result in [5], in test [6], in test [7], in [8], in [10] and in test [11] was “inactive” each time. The compound was classed as inactive in test [16].
As for `O=C(O)c1c2ccccc2cc2ccccc12`, the Potency entry in [1], in test [2], in test [14], in test [15], in test [4] and in test [5] was “inactive” each time. Besides, the Potency result in [6], in [7], in test [17], in test [8], in [10] and in [11] was “inactive” throughout. In [13], the Potency entry is “inactive”. Further, the compound was called inactive in test [16] and in test [12].
Consider `CCOC(OCC)OCC`, for which the Potency entry in test [1], in test [2], in test [14], in [15], in test [4] and in test [5] was “inactive” each time. Moreover, the Potency entry in [6], in test [7], in [17], in test [19], in test [8] and in test [10] was “inactive” throughout. Also, the Potency entry in test [11] and in test [13] was “inactive” throughout. In addition, the compound was called inactive in test [16] and in [12].
With `CC1(C)CC(=O)CC(C)(C)N1`, the Potency result in test [1], in test [2], in test [14], in [15], in test [4] and in [5] was “inactive” each time. Also, the Potency entry in test [6], in [7], in test [17], in [19], in test [8] and in [10] was “inactive” throughout. Further, the Potency result in test [11] and in [13] was “inactive” throughout. Also, the outcome in test [16] and in test [12] was inactive.
